# Screens as filed in PubChem BioAssay.
# GALC G270D up: enhancers of human galactocerebrosidase G270D mutant activity in cells | P54803 | 145M-Twi-hGALC-G270D cells, HMU-beta-Gal fluorescence, 48 h | Potency, µM (doses to about 57.5 µM), most hits filed as activators | 45,000 tested, 0.1% active | AID 1159614; also: nearly all actives have a fitted effect of over 65% in size
#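 qHTS, 1536-well; 145M-Twi-hGALC-G270D cells (WT line also made) in DMEM/F12 + 10% FBS; compound incubation on live cells; HMU-β-gal 0.1 mM final, pH 5.2, NaTC; carbonate stop; fluorescence increase = enhanced residual activity.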
# OvCa metastasis: blocks SKOV3ip1 adhesion and invasion in omental model; SKOV3ip1-GFP adhesion/invasion on 3D omental model, fluorescence; Potency, µM (highest dose often 45.8 µM), usual class: inhibitors; 46,000 tested, 0.1% active; also: nearly all actives have a fitted effect of over 65% in size
#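 Adhesion/invasion was scored as fixed GFP-labeled SKOV3ip1 cell counts (488/509 nm), normalized to DMSO and tomatine controls. Cancer cells in serum-free medium, with four compound doses (0.36-46 umol/L), sat 2 hr at RT then 16 hr at 37 C on a 48 hr fibroblast/mesothelial/ECM culture.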
# S16 F2sN tox: S16 Schwann cell cytotoxicity. S16 Pmp22-F2sN Schwann cells viability, CellTiter-Glo, 24 h. Potency, µM (highest dose often 57.5 µM), actives largely listed as cytotoxic. 43,000 tested, 0.48% active; also: nearly all actives have a fitted effect of over 65% in size
#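 CellTiter-Glo counter-screen, qHTS, 1536-well. Cells: S16(c9) Pmp22-F2sN, 500-1,000/well in DMEM + 10% FBS. Cpd 23 nL pin transfer, 24 h, 37C/5% CO2. Read: luminescence, CCD imager.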
# PMP22 txn prim: modulates PMP22 transcription in S16 Schwann cells. S16 Pmp22-F2sN Schwann cells (luciferase reporters placed in the Pmp22 gene), FLuc/NLuc coincidence luminescence, 24 h. Potency, µM (doses to about 57.5 µM), hits mostly inhibitors. 43,000 tested, 2% active. AID 1508649; active = clear falling dose curves in both reporters; inconclusive = both reporters move, but less clearly or upward; inactive = either reporter flat; the % is the NLuc reporter signal
#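 qHTS, 1536-well. Cells seeded, compounds added by pin tool, 24 h 37C. Nano-Glo reagent 1 (lysis/FLuc), 10 min RT, read; Stop&Glo, 10 min RT, read NLuc.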
# mTORC1 inh: reduces mTORC1 signaling in Tsc2 and p53 null MEF cells; Tsc2-/- p53-/- MEF, phospho-rpS6 immunofluorescence/PI, 24 h; Potency, µM (highest dose often 38.3 µM), most hits filed as inhibitors; 44,000 tested, 0.78% active; AID 493208; also: nearly all actives have a fitted effect of over 50% in size
#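 Read-out: phospho-S6 Alexa-488 intensity over PI intensity per well, scored as % active cells using thresholds from rapamycin (7.5 nM) and DMSO controls. Tsc2-/-, p53-/- MEFs exposed to compound for 24 h; PI cell count recorded as viability.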
# NTMT1 inhibitor: inhibitors of human N-terminal methyltransferase NTMT1; NTMT1 MTase-Glo SAH luminescence, purified enzyme; 59,000 tested, 2.5% active; Potency, µM (titrated, usually from 114 µM), usual class: inhibitors; also: nearly all actives have a fitted effect of over 65% in size
# Target sequence (Q9BV86 whole entry, looked up): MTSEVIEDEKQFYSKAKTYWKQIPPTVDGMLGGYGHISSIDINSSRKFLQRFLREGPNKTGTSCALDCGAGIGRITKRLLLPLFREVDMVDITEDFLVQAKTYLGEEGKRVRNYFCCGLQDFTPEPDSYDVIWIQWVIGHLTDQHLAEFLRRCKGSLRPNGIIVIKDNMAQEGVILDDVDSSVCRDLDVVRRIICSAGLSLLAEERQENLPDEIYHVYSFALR
# Hits are given with their value; – = inactive; ? = inconclusive; · = no result given; ! = a repeat was not active; [ ] = another dose, or the depositor's remark. This is a sample that favours compounds with a hit; in the whole collection about 3.6% have one here. Unless noted, calls follow the shape of the dose curve; as a rule, active = well fitted curve in the direction sought with a large enough effect; inconclusive = small, poorly fitted or top-dose-only effect, or another doubt; inactive = no such curve, though single readings can be large; an effect the other way counts as inactive or inconclusive.
SMILES,GALC G270D up,OvCa metastasis,S16 F2sN tox,PMP22 txn prim,mTORC1 inh,NTMT1 inhibitor
COc1ccc(/C=C/C(=O)Nc2ccc3nc4c(c(Nc5ccccc5OC)c3c2)CCCC4)cc1,–,1.3µM,?,?,2.3µM,–
CCCNC(=O)[C@H]1O[C@H]1C(=O)N[C@H](C(=O)N1CCC[C@@H]1C(=O)OC)C(C)CC (stereo not given in full),·,–,·,·,·,–
COc1ccc(-c2cc3ccc(O)c(CN4CCCC(C)C4)c3oc2=O)cc1 (stereo not given),–,–,–,–,–,–
O=C(CSc1nc(-c2ccccc2)[nH]c1-c1ccccc1)Nc1ccc2c(c1)OCO2,–,–,35µM,?,?,–
Cc1ccc(S(=O)(=O)c2nnn3c2nc(NC2CCCCC2)c2sccc23)cc1C,–,–,?,?,7.36µM,–
CC(C)(N)C(=O)N[C@H](COCc1ccccc1)C(=O)N1CCC2(CC1)CN(S(C)(=O)=O)c1ccccc12,·,–,·,·,·,?
O=C(c1ccc(Nc2nccc(-c3cc4ccccc4s3)n2)cc1)N1CCC(N2CCCC2)CC1,·,?,·,·,·,28µM!
CC(NC(=O)C(O)C(C)C)C(=O)NC1C(=O)N(C)CCc2ccccc21 (stereo not given),·,·,·,·,·,–
N#C[C@@H]1CCCN1C(=O)CNC12CC3CC(CC(O)(C3)C1)C2,·,·,·,·,·,–
Cn1c(=O)c2cc(C(=O)NCCCN3CCN(c4ccccc4F)CC3)sc2c2ccccc21,–,–,–,?,–,–
CN1CCN(c2cccc(Nc3nn4c(=O)c5ccc(F)cc5nc4s3)c2)CC1,·,·,·,·,·,–
O=C(CCCn1ccc2cc(S(=O)(=O)N3CCCC3)ccc21)NCc1ccc(Cl)cc1,–,–,?,?,7.4µM,–
Clc1cccc(-c2nc3ccccn3c2Nc2ccc3c(c2)OCCO3)c1,–,–,?,–,–,4µM
CC(C)NC(=O)Cn1c(=O)nc(-c2ccccc2F)c2cc(Cl)ccc21,–,–,–,–,–,–
OCCN1C[C@H](O)[C@@H](O)[C@H](O)[C@@H]1CO,·,–,·,·,·,–
CC(=O)O[C@@H]1[C@H](O)[C@@H](O[C@@H]2O[C@@H](C)[C@H](O[C@@H]3OC[C@@H](O)[C@H](O[C@@H]4OC[C@@H](O)[C@H](O)[C@H]4O)[C@H]3O)[C@@H](O[C@@H]3O[C@H](CO)[C@@H](O)[C@H](O)[C@H]3O)[C@H]2O)[C@H](OC(=O)[C@]23CCC(C)(C)C[C@H]2C2=CCC4[C@@]5(C)CC[C@H](O[C@@H]6O[C@H](C(=O)O)[C@@H](O)[C@H](O[C@@H]7OC[C@@H](O)[C@H](O)[C@H]7O)[C@H]6O[C@@H]6O[C@H](CO)[C@H](O)[C@H](O)[C@H]6O)[C@@](C)(C=O)C5CC[C@@]4(C)[C@]2(C)CC3)O[C@@H]1C (stereo not given in full),·,·,·,·,·,–[6.45 µM]
COC(=O)CN1C(=O)C(C)(C)c2cc(S(=O)(=O)Nc3ccc(Br)cc3F)ccc21,–,–,–,–,13µM,–
Cn1cc(C2=C(c3c4n(c5ccccc35)CCC(CN)C4)C(=O)NC2=O)c2ccccc21 (stereo not given),·,–,·,·,·,40µM!
O=C1Nc2ccc(I)cc2C1=Cc1cc(Br)c(O)c(Br)c1,·,–,·,·,·,17µM
CCn1c(=NC(=O)c2ccc3c(c2)OCCO3)sc2c(C)ccc(OC)c21,–,–,–,9.2µM,–,–
CCCCCCCC(=O)[O-].CCCCCCCC(=O)[O-].[Zn+2],–,·,·,·,·,20µM
COc1cc(C2NC(=O)c3c(sc4c3CCN(C)C4)N2)cc(Br)c1OC(=O)c1ccc(C)cc1 (stereo not given),22µM,–,–,?,–,–
COc1cc(-c2cc(-c3ccc(N4CCNCC4)cc3)cnc2C)cc(OC)c1OC,·,·,·,·,·,–
CCCCNC(=O)Nc1ccc2c(c1)N(C)C(=O)c1ccccc1S2,–,–,?,–,–,89µM
CC(CNC(=O)c1cnn(-c2ccc(F)cc2)c1-n1cccc1)c1ccccc1 (stereo not given),–,–,?,?,–,79.4µM
SMILES,GALC G270D up,OvCa metastasis,S16 F2sN tox,PMP22 txn prim,mTORC1 inh,NTMT1 inhibitor
Oc1ccc(Nc2ccccc2F)c2cccnc12,·,·,·,·,·,28µM
O=C1CCCC2=C1C(c1[nH]ncc1Cl)NC(=NCc1cccnc1)N2 (stereo not given),·,·,·,·,·,–
CCOC(=O)c1ccc(NC(=O)CSc2c3c(nc4cc(Cl)ccc24)CCCC3)cc1,–,–,–,?,–,–
O=C1Nc2ccc(I)cc2/C1=C/c1cc(Br)c(O)c(Br)c1,·,·,·,·,·,3.5µM
COC(=O)c1cc(S(N)(=O)=O)ccc1OC,–,·,·,·,·,–
O=C(NCC1CCN(Cc2cccc(Cl)c2)CC1)Nc1ccc(F)c(Cl)c1,–,20µM,?,–,18µM,–
